Screening results from PubChem BioAssay.
In the library only some 19% were active in any assay of this set; here they are far more common.
Shiga toxin inh: A qHTS for Small Molecule Inhibitors of Shiga Toxin | Vero cells, Shiga toxin protein synthesis inhibition reporter | 290,000 compounds, 9.2% hits | inhibition, % at 38.7 µM | AID 2315, 2010; in the data active = inhibition mostly above about 28%, no sharp cut-off; inactive = mostly below about 43%
Pf growth 48h: Primary qHTS for delayed death inhibitors of the malarial parasite plastid, 48 hour incubation. P. falciparum luciferase growth in erythrocytes, 48 h. AID 504832, 2011. 310,000 compounds, 5.9% hits. Potency, µM (doses to about 28.7 µM), hits mostly inhibitors
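In quantitative HTS format, infected erythrocytes bearing luciferase-reporter parasites were treated for a single generation at 37 C. Luminescence after adding detection reagent served as the growth measure.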
SARS PLpro yeast: qHTS of Yeast-based Assay for SARS-CoV PLP; AID 485353, 2010; 330,000 compounds, 0.19% hits; Potency, µM (doses to about 32.9 µM), most hits filed as activators; S. cerevisiae expressing SARS-CoV PLpro, growth rescue; calls by dose curve; note: nearly all actives have a fitted effect of over 55% in size
Cycloheximide cs: Cycloheximide Counterscreen for Small Molecule Inhibitors of Shiga Toxin; cell reporter, cycloheximide protein synthesis inhibition counterscreen; 300,000 compounds, 12% hits; max response, %; in the data active = max response mostly above about 13%, no sharp cut-off; inactive = mostly below about 14%; note: read at 38.3 µM for the half of the compounds with a filed dose
Pf growth 96h: Primary qHTS for delayed death inhibitors of the malarial parasite plastid, 96 hour incubation; P. falciparum luciferase reporter growth, 96 h; 320,000 compounds, 6.9% hits; Potency, µM (titrated, usually from 28.7 µM), actives largely listed as inhibitors
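Parasite growth measured via integrated firefly luciferase reporter in P. falciparum. Infected erythrocytes at 2% hematocrit, 0.05% parasitemia final were treated 96 hours at 37 C under 5% CO2, and luminescence was read.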
AMA1-RON2 inh: qHTS for Inhibitors of AMA1-RON; Towards Development of Antimalarial Drug Lead: Primary Screen; Plasmodium falciparum AMA1 (3D7) - RON2 peptide interaction; AlphaScreen AMA1-biotinylated RON2 peptide binding; Potency, µM (doses to about 58.2 µM), actives largely listed as inhibitors; 360,000 compounds, 0.2% hits; AID 720542, 2013; note: nearly all actives have a fitted effect of over 45% in size
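AMA1 (3D7) with his tag at 25 nM final met compounds first, then biotinylated RON2 peptide at 25 nM; detection used donor plus acceptor beads, 10 µg/mL apiece, read by AlphaScreen after 30 min at room temperature.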
Hits are given with their value; - = inactive; ? = inconclusive; . = no result given. Unless noted, calls come from the whole dose curve; as a rule, active = well fitted curve in the direction sought with a large enough effect; inconclusive = small, poorly fitted or top-dose-only effect, or another doubt; inactive = no such curve, though single readings can be large; an effect the other way counts as inactive or inconclusive.

SMILES | Shiga toxin inh | Pf growth 48h | SARS PLpro yeast | Cycloheximide cs | Pf growth 96h | AMA1-RON2 inh
CCOC(=O)c1ccccc1NC(=O)COC(=O)c1ccccc1C(=O)N(C)c1ccccc1 | . | ? | - | . | ? | -
C/C(=N/NC(=O)c1ccco1)c1cccc(NC(=O)c2ccc(C)o2)c1 | 122 | - | - | 41 | - | -
Cc1ccsc1C1Nc2ccc3ncccc3c2C2=C1C(=O)CCC2 (stereo not drawn) | - | 10µM | - | - | 4.7µM | -
COc1ccc(-c2coc3c(C(=O)NCC4CC4)cccc23)c(C)c1 | . | . | . | . | . | -
CCOC(=O)CCCSc1nnc(CCCCCN2C(=O)c3cccc4cccc(c34)C2=O)o1 | - | ? | - | - | 1.9µM | -
COCCn1c(C)cc(C(=O)COC(=O)CNC(=O)c2ccccc2)c1C | 99 | - | - | 61 | - | -
CC(C(=O)N1CCN(c2ccccc2)CC1)c1ccc([N+](=O)[O-])cc1 (stereo not drawn) | - | - | - | - | 13µM | -
CCOC(=O)Nc1sc2c(c1C#N)CCCC2 | 74 | . | - | 31 | - | -
COc1ccc(OCCCC(=O)Nc2nccs2)cc1 | - | ? | - | 13 | ? | -
O=C(COC(=O)c1ccc(Br)o1)Nc1ccc(N2CCOCC2)cc1 | . | - | - | . | - | -
COc1ccc2ccccc2c1CN1CCN(C(=O)c2ccccc2)CC1 | - | ? | - | - | - | -
COc1ccc(CCN(Cc2cc3cccc(C)c3[nH]c2=O)C(=O)NC2CCCCC2)cc1OC | - | . | - | - | 2.94µM | -
NS(=O)(=O)c1ccc(CCNC(=O)COC(=O)C2COc3ccccc3O2)cc1 (stereo not drawn) | . | . | - | . | . | -
COc1ccc(OC)c(-c2csc(N(CC3CCCO3)C(=O)C3CCCCC3)n2)c1 (stereo not drawn) | - | 2.9µM | - | - | - | -
Cc1c(C)[n+](=O)c(C)c(C)n1[O-] | . | . | . | . | . | -
N=c1c(C(=O)NCC2CCCO2)cc2c(=O)n3ccccc3nc2n1Cc1ccc(Cl)cc1 (stereo not drawn) | - | 10.4µM | - | - | ? | -
COC(=O)c1ccccc1NC(=O)CNC(=O)c1ccc(OC)c(OC)c1 | - | - | - | - | - | -
CC(=O)N1CCc2ccc(S(=O)(=O)N3CCc4ccccc43)cc21 | - | 13µM | - | - | - | -
COC(=O)C1=C(c2ccc(OCc3ccccc3)cc2)C[C@@H]2CC[C@H]1N2C(=O)NCc1ccc(OC)cc1 | . | . | . | . | . | -
CCOc1ccc(N(CC(=O)Nc2ccc(C)c(C)c2)S(C)(=O)=O)cc1 | 106.7 | - | - | 78.0 | - | -
Nc1c(C(=O)N/N=C/c2ccc(F)cc2)oc2nc(-c3ccccc3)cc(-c3ccco3)c12 | - | ? | - | - | - | -
Cc1ccc(OCC(=O)N2CCN(C)CC2)c(Br)c1 | 93 | - | - | 21 | - | -
COc1ccc(CN(C)C(=O)COC(=O)c2cc([N+](=O)[O-])ccc2N2CCCC2)c(OC)c1OC | . | . | - | . | . | -
CC(=O)Nc1nc(SCC(=O)NCc2ccc(F)cc2)[nH]c(=O)c1NC(=O)c1cccs1 | - | - | - | - | - | -
Cc1ccccc1NC(=O)CN1CCN(C(=O)c2ccco2)CC1 | - | ? | - | - | - | -
SMILES | Shiga toxin inh | Pf growth 48h | SARS PLpro yeast | Cycloheximide cs | Pf growth 96h | AMA1-RON2 inh
O=C(Nc1cc(C(F)(F)F)ccc1N1CCOCC1)C1=COCCO1 | . | - | - | . | ? | -
CC(C)CCSc1nc(N2CCOCC2)c2c(c1C#N)CC(C)(C)OC2 | - | 9.28µM | - | - | - | -
O=C(CCC1CCN(C(=O)c2ccco2)CC1)NCc1ccc(F)cc1 | - | - | - | - | ? | -
COc1cc(OC)c2c(-c3ccccc3)cc(=O)oc2c1C(CCN1CCOCC1)c1ccc(N(C)C)cc1 (stereo not drawn) | - | . | - | - | . | 28µM
O=C(c1noc2c1CCCC2)N1CCC(CO)(Cc2ccccc2Cl)CC1 | - | ? | - | - | - | -
CSc1ccc(S(=O)(=O)NC(C)c2ccccc2)cc1 (stereo not drawn) | - | - | - | - | - | -
CCN(CC)CCOc1ccc2c(c1)C(=NO)c1cc(OCCN(CC)CC)ccc1-2 | - | 6.57µM | - | - | 1.85µM | -
CCOC(=O)/C(=N\Nc1cc(Cl)ccc1Cl)N1CCN(CC)CC1 | - | ? | - | - | 3.3µM | -
COc1ccc(OC)c(C(=O)C(=O)c2cc(OC)ccc2OC)c1 | . | . | . | . | . | -
N=c1c2c(ncn1Cc1ccco1)Oc1c(ccc3ccccc13)C2c1ccccc1 (stereo not drawn) | 18 | 15µM | - | 23 | ? | -
c1ccc(Cc2cc(-c3ccccc3)on2)cc1 | 90 | - | - | 36 | - | -
COc1ccccc1NC(=O)CSc1nc2n[nH]c(C)c2c(=N)n1-c1ccccc1Cl | - | 5.9µM | ? | - | - | -
CCOc1ccc(-c2noc(CCC(N)=O)n2)cc1OCC | - | - | - | - | - | -
O=C(Nc1ccc(Cl)c(C(F)(F)F)c1)c1ccco1 | - | - | - | 13 | - | -
Cc1cccc(C)c1NC(=S)N1CCCN(Cc2ccc(F)cc2)C1 | - | - | - | - | - | -
COc1cc(C=C2C(=O)c3ccccc3C2=O)cc(OC)c1 | - | ? | - | - | - | -
O=C(NNC(=O)c1ccccc1-n1cccc1)c1cncc(Br)c1 | . | . | - | . | . | -
